Experimental data published in paper PMC5540273 (PLoS ONE, 2017).

Columns and labels:
Conditions in all cases: concentration: 1 μM,replicates: in singlicate; n = 1
MTOR = test system: MTOR
MUSK = test system: MUSK
MYLK2 = test system: MYLK2
MYLK4 = test system: MYLK4
MYLK = test system: MYLK
MYO3A = test system: MYO3A
MYO3B = test system: MYO3B
NDR1 = test system: T1, NDR1
T1 construct: gene STK38

NDR2 = test system: NDR2
NEK10 = test system: NEK10
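Also: KINOMEscan kinase panel screen.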

Row | Structure (SMILES) | %Inh (MTOR) [%] | %Inh (MUSK) [%] | %Inh (MYLK2) [%] | %Inh (MYLK4) [%] | %Inh (MYLK) [%] | %Inh (MYO3A) [%] | %Inh (MYO3B) [%] | %Inh (NDR1) [%] | %Inh (NDR2) [%] | %Inh (NEK10) [%]
1 | C[C@@H]1CCN(C(=O)N2CCCC2)C[C@@H]1N(C)c1ncnc2[nH]ccc12 | 8 | 0 | 5 | 3 | 2 | 1 | 0 | 4 | 0 | 30
2 | Cl.Nc1n[nH]c2cc(-c3ccccn3)ccc12 [GSK2189892] | 0 | 0 | 5 | 29 | 18 | 0 | 0 | 0 | 0 | 2
3 | COC(=O)Nc1nc2cc(Oc3ccc(NC(=O)Nc4cc(C(F)(F)F)ccc4Cl)cc3)ccc2[nH]1.Cl [GW697465] | 19 | 99.2 | 6 | 0 | 0 | 11 | 0 | 8 | 0 | 13
4 | CS(=O)(=O)c1cccc(CNc2nc(Nc3ccc4c(c3)[C@@H]3C[C@@H]4CNC3=O)ncc2C(F)(F)F)c1 | 12 | 26 | 12 | 0 | 12 | 13 | 54 | 85 | 6 | 0
5 | Cc1ccn2nc(-c3ccc(F)cc3)c(-c3ccncc3)c2c1.Cl [GW457859] | 8 | 0 | 23 | 0 | 26 | 48 | 0 | 13 | 40 | 0
6 | C[C@@H]1CNc2c(sc3ccc4nc(-c5ccncc5)ccc4c23)C(=O)N1 | 50 | 0 | 2 | 11 | 62 | 0 | 27 | 18 | 0 | 7
7 | CN1CCN(CCNc2nc3cc(Oc4ccc(NC(=O)Nc5cc(C(F)(F)F)ccc5F)cc4)ccc3[nH]2)CC1.Cl.Cl [GW768504] | 0 | 97.3 | 6 | 0 | 0 | 0 | 20 | 51 | 7 | 0
8 | COc1cc2ncn(-c3cc(OCC4CCCCC4)c(C(N)=O)s3)c2cc1OC [GSK204559] | 7 | 4 | 9 | 85 | 20 | 0 | 0 | 11 | 0 | 4
9 | COc1cc2nccc(Nc3ccc(Oc4ccccc4)cc3)c2cc1OC.Cl [GI261656] | 10 | 0 | 0 | 0 | 7 | 6 | 0 | 0 | 29 | 18
10 | CN(c1ccccc1CNc1nc(Nc2ccc3c(c2)CC(=O)N3)ncc1C(F)(F)F)S(C)(=O)=O | 21 | 71 | 4 | 2 | 0 | 0 | 0 | 33 | 12 | 0
11 | O=C(NCC1CC1)c1ccc(-c2cc(C(=O)NC3CC3)ccc2F)cc1 [GW810445] | 21 | 0 | 0 | 0 | 0 | 0 | 8 | 0 | 7 | 0
12 | O=C(Nc1cccc(Oc2ccc3nccn3n2)c1)Nc1cccc(C(F)(F)F)c1 | 23 | 51 | 0 | 0 | 0 | 0 | 3 | 0 | 0 | 0
13 | CCn1c(-c2nonc2N)nc2cncc(CNC3CCNCC3)c21.Cl [SB-747651] | 30 | 9 | 4 | 0 | 8 | 5 | 0 | 1 | 0 | 20
14 | Cc1n[nH]c2cc(Nc3ccnc(Nc4cccc(CN5CCOCC5)c4)n3)ccc12 [GW682569] | 14 | 15 | 9 | 17 | 21 | 22 | 0 | 25 | 14 | 9
15 | O=C(NOCC1CC1)c1cc(Br)c(F)c(F)c1Nc1ccc(I)cc1Cl | 26 | 9 | 0 | 0 | 0 | 0 | 20 | 33 | 0 | 0
16 | Cc1ccc2c(-c3ccnc(Nc4ccc(C(F)(F)F)cc4)n3)cnn2n1 [GW819776] | 0 | 7 | 9 | 23 | 19 | 0 | 0 | 37 | 10 | 31
17 | CCOC(=O)N1CCC(n2cnc(-c3ccc(F)cc3)c2-c2ccnc(N)n2)CC1 [SB-219952] | 66 | 0 | 20 | 21 | 45 | 17 | 0 | 0 | 0 | 0
